Measured values published in PMC5540273 (PLoS ONE, 2017).

What was measured:
Details in all cases: concentration: 1 μM, replicates: in singlicate; n = 1
CAMKK1 = tested on: CAMKK1
CAMKK2 = tested on: CAMKK2
CASK = tested on: CASK
CDC2L1 = tested on: T1, CDC2L1
T1 construct: gene CDK11B

CDC2L2 = tested on: CDC2L2
CDC2L5 = tested on: T2, CDC2L5
T2 construct: gene CDK13

CDK11 = tested on: T3, CDK11
T3 construct: gene CDK19

CDK2 = tested on: CDK2
CDK3 = tested on: CDK3
CDK4-cyclinD1 = tested on: CDK4-cyclinD1
CDK4-cyclinD3 = tested on: CDK4-cyclinD3
CDK4 = tested on: CDK4
CDK5 = tested on: CDK5
CDK7 = tested on: CDK7
CDK8 = tested on: CDK8
CDK9 = tested on: CDK9
CDKL1 = tested on: CDKL1
CDKL2 = tested on: CDKL2
CDKL3 = tested on: CDKL3
CDKL5 = tested on: CDKL5
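Further: KINOMEscan kinase panel screen.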

| SMILES | %Inh (CAMKK1) | %Inh (CAMKK2) | %Inh (CASK) | %Inh (CDC2L1) | %Inh (CDC2L2) | %Inh (CDC2L5) | %Inh (CDK11) | %Inh (CDK2) | %Inh (CDK3) | %Inh (CDK4-cyclinD1) | %Inh (CDK4-cyclinD3) | %Inh (CDK4) | %Inh (CDK5) | %Inh (CDK7) | %Inh (CDK8) | %Inh (CDK9) | %Inh (CDKL1) | %Inh (CDKL2) | %Inh (CDKL3) | %Inh (CDKL5) |
| --- | --- | --- | --- | --- | --- | --- | --- | --- | --- | --- | --- | --- | --- | --- | --- | --- | --- | --- | --- | --- |
| CN(C1=C(c2ccccc2)C(=O)NC1=O)c1ccccc1 [SB-334860] | 0% | 16% | 17% | 0% | 14% | 0% | 8% | 5% | 8% | 0% | 9% | 5% | 6% | 15% | 4% | 9% | 6% | 0% | 0% | 8% |
| Cc1c(Cn2c(C)nn3c(=O)cc(N4CCOC(C)C4)nc23)cccc1C(F)(F)F (centres unmarked) [GSK2344444] | 0% | 0% | 0% | 0% | 0% | 0% | 0% | 0% | 4% | 0% | 0% | 25% | 0% | 0% | 0% | 2% | 0% | 4% | 0% | 0% |
| NS(=O)(=O)c1cccc(-c2ccc3nccc(-c4cccc(S(N)(=O)=O)c4)c3c2)c1 [GW867253] | 13% | 19% | 30% | 0% | 0% | 0% | 13% | 0% | 22% | 0% | 0% | 19% | 0% | 4% | 36% | 0% | 27% | 16% | 20% | 5% |
| Cc1nnc(-c2ccc(C)c(-c3ccc(C(=O)Nc4ccc(NS(C)(=O)=O)cc4)cc3)c2)o1 [GW702865] | 0% | 0% | 23% | 0% | 8% | 0% | 0% | 0% | 1% | 36% | 0% | 0% | 0% | 0% | 28% | 0% | 5% | 18% | 0% | 0% |
| O=c1cc(N2CCOCC2)nc2n(Cc3cccc(F)c3)ccn12 [GSK2297430] | 25% | 3% | 0% | 3% | 6% | 0% | 0% | 7% | 1% | 0% | 0% | 19% | 0% | 0% | 26% | 0% | 0% | 0% | 0% | 0% |
| O=C1NC(=O)C(N2CCc3ccccc32)=C1c1cccc(Cl)c1 [SB-408010] | 7% | 0% | 0% | 0% | 5% | 0% | 0% | 0% | 0% | 0% | 0% | 0% | 7% | 9% | 0% | 0% | 0% | 11% | 0% | 0% |
| Cc1nnc(-c2ccc3occ(-c4ccc(C(C)O)cc4)c3c2)o1 (centres unmarked) | 12% | 14% | 4% | 1% | 4% | 22% | 0% | 5% | 4% | 0% | 0% | 0% | 1% | 17% | 0% | 8% | 52% | 0% | 0% | 25% |
| COc1ccc(Nc2nccc(N3CCC(NC(=O)Nc4cc(C)ccc4C)C3)n2)cc1 (centres unmarked) [GSK1379741] | 0% | 0% | 3% | 0% | 0% | 0% | 70% | 0% | 7% | 0% | 0% | 0% | 0% | 0% | 11% | 0% | 0% | 44% | 0% | 5% |
| NS(=O)(=O)CCc1cccc(Nc2nccc(-c3c(-c4cccc(NC(=O)c5c(F)cccc5F)c4)nn4ccccc34)n2)c1 [GSK336735] | 0% | 8% | 7% | 11% | 35% | 0% | 14% | 0% | 21% | 0% | 0% | 19% | 0% | 0% | 0% | 0% | 0% | 25% | 0% | 1% |
| COc1cc2c(cc1OC[C@@H](O)CO)ncc1c3ccc(C#N)cc3[nH]c21 | 60% | 22% | 0% | 0% | 0% | 0% | 20% | 0% | 19% | 0% | 0% | 4% | 17% | 99.5% | 15% | 0% | 12% | 0% | 8% | 0% |
